# Data from PubChem BioAssay AID504847 (National Center for Advancing Translational Sciences (NCATS), 2011).
# Screen size: about 400,000 compounds; about 3,700 (0.93%) were called active. Another 3% or so got no clear call; they are omitted. The full list was thinned out, with actives kept by preference. Values without a mark were called inactive. Calls follow the shape of the dose curve; as a rule, active = well fitted inhibition curve with a large enough effect; inconclusive = small, poorly fitted or top-dose-only effect, or another doubt; inactive = no such curve, though single readings can be large or run the other way.
# Biological target: Vitamin D3 receptor (Homo sapiens) (UniProt P11473)
# Experiment: Inhibitors of the vitamin D receptor (VDR): qHTS
# Details: VDR-SRC2-3 peptide fluorescence polarization, 2 h; max response, negative = inhibition: hits give low values
# Summary of the method: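 Fluorescence polarization assay of small-molecule disruption of VDR binding to coregulator peptide SRC2-3. Compounds and controls pin-transferred, then read after 2 h incubation at ambient room temperature.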
# % is scaled to controls: 0 for no effect and ±100 for the full control effect; potency is read from the fitted curve at half-maximal effect.
# Vitamin D3 receptor (Homo sapiens), sequence (P11473 whole entry, looked up): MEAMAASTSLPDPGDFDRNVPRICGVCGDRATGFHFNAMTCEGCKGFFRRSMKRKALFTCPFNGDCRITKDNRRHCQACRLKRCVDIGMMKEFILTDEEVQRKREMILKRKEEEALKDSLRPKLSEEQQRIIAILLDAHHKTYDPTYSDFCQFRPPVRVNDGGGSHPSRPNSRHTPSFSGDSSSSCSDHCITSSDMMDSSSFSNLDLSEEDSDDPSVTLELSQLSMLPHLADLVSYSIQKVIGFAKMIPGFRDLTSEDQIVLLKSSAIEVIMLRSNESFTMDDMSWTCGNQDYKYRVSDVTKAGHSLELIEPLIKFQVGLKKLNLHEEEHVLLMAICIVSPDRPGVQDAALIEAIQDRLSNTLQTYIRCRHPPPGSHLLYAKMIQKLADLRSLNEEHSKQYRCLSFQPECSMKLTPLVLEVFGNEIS
Compound,"max response, negative = inhibition",Potency
CCc1ccccc1N1CC(c2nc3ccccc3n2CCCCOc2ccccc2)CC1=O (stereo not given),13.5%,–
COc1ccc(C2(C#N)CCC(C(=O)O)CC2)cc1OC1CCCC1 (stereo not given),5.35%,–
CCc1nnc(NC(=O)C2CC(=O)N(c3ccc4c(c3)OCCO4)C2)s1 (stereo not given),–,56.2 µM (active)
COc1cccc(NCCC(=O)c2cccc([N+](=O)[O-])c2)c1,–,79.4 µM (active)
Cc1ccc(-c2cc(C(=O)NC3CCN(Cc4ccccc4)CC3)c3ccccc3n2)cc1,-7.79%,–
Cc1nc2ccccn2c(=O)c1NC(=O)c1c(F)cccc1F,13.4%,–
CCOc1ccc(NC(=O)c2c(NC(=O)Cc3ccccc3)sc3c2CCC(C)C3)cc1 (stereo not given),–,79.4 µM (active)
Cc1ccc(C2C=C(c3ccc(Cl)cc3)Nc3nc(NC(=O)CCC(=O)O)nn32)cc1 (stereo not given),-1.64%,–
Cc1ccc(-c2nnc3c4ccccc4c(C)nn23)cc1NC(=O)c1cccc(Br)c1,-6.72%,–
Cc1ccc(-c2nc3cccc(C)n3c2Nc2ccc3c(c2)OCCO3)cc1,-25.9%,–
Cc1sc2ncn(CC(=O)N3CCN(c4ccc(F)cc4)CC3)c(=O)c2c1S(=O)(=O)N1CCN(c2ncccn2)CC1,-10.1%,–
O=C(CSc1nc2ccccc2o1)N/N=C/c1ccccc1C(=O)O,-26.3%,–
Cc1ccc(C(=O)N2CCCC2)c(F)c1F,–,44.7 µM (active)
COc1ccc(N(CC(=O)Nc2cc(OC)ccc2OC)S(=O)(=O)c2c(C)noc2C)cc1,5.52%,–
CC1CN(Cc2ccco2)C(=S)N(c2ccccc2)C1=O (stereo not given),8.1%,–
CN(C(=O)CSc1nc2ccc(NC(=O)COc3ccccc3)cc2s1)c1ccccc1,3.21%,–
CCc1ccc(NC(=O)CN2CCSc3ccc(S(=O)(=O)N4CCCC4)cc32)cc1,9.86%,–
COc1ccc(-n2ccnc(NCCc3ccc(Cl)cc3)c2=O)cc1OC,6.6%,–
Cc1ccc(-c2ccc(/C=N/NC(=O)CN3CCOCC3)o2)cc1[N+](=O)[O-],–,2.51 µM (active)
CC(=O)c1cc(-c2ccccc2)[nH]c1N1CCCC1,0%,–
Cc1ccc(C)c(N2CCN(S(=O)(=O)c3ccc4c(c3)C(C(C)C)C(=O)N4)CC2)c1 (stereo not given),8%,–
Cc1nc2ccn(Cc3cccnc3)c(=O)c2cc1C(=O)N1CCN(c2ccccc2F)CC1,-2.65%,–

Compound,"max response, negative = inhibition",Potency
Cc1cccc(Oc2c([N+](=O)[O-])c(=O)n(C)c3ccccc23)c1,–,39.8 µM (active)
Cn1c(=O)[nH]c(=O)c2c1nc(NCCc1ccccc1)n2Cc1ccc(F)cc1,-22.7%,–
Cc1ccc(-c2nc(SCc3ccc(Br)cc3)n3[nH]c(=O)cc3n2)cc1,16.1%,–
COc1ccc(OC)c(NC(=O)C2CCN(S(=O)(=O)c3ccc(C)cc3)CC2)c1,29.3%,–
Cc1ccc(CSCC2Nc3ccc(C(=O)N4CCN(c5ccc(F)cc5)CC4)cc3NC2=O)cc1 (stereo not given),–,79.4 µM (active)
CCN1C(=O)c2ccccc2S(=O)c2ccc(C(=O)NCc3ccc(F)cc3)cc21 (stereo not given),-17%,–
CCc1ccccc1NC(=O)c1sc2nc3c(cc2c1N)CN(Cc1ccccc1)CC3,-9.37%,–
COc1cc(/C=N/N2CCN(c3ccccc3)CC2)ccc1OC(C)=O,-1.69%,–
CCOc1ccc(NC(=O)C2CCN(S(=O)(=O)c3cc(-c4noc(C)n4)ccc3C)CC2)cc1,15.5%,–
CCOc1ccc(Nc2c(S(=O)(=O)c3ccccc3)cnc3ccccc23)cc1,-2.09%,–
COc1cc(C(=O)N2CCN(c3ccc(Nc4ccc(C)cc4)nn3)CC2)cc(OC)c1OC,13.1%,–
CC/C(O)=N\S(=O)(=O)c1ccc(N=NN(C)C)cc1,15.8%,–
CC(C)Oc1ccc(CC(=O)NNC(=S)Nc2ccc(Br)cc2)cc1,–,70.8 µM (active)
COc1ccc(-c2nc3ccccc3s2)cc1NC(=O)COc1ccccc1C,1.1%,–
CCOc1cc(/C=C(\C#N)C(=O)Nc2ccccc2C)ccc1OCc1cc(=O)n2nc(CC)sc2n1,-13.9%,–
COc1ccccc1Nc1nc(N)nc(N)c1S(=O)(=O)c1ccccc1,15.2%,–
COC(=O)c1ccc(Cn2c(SCC(=O)N(C)c3ccccc3)nc3ccccc32)cc1,14.3%,–
Cc1cc(C)c(NC(=O)CN2C(=O)c3cccnc3Oc3ccc(Cl)cc32)c(C)c1,7.84%,–
C#CCOc1ccc(C2CC(=O)Nc3c2c(C)nn3-c2nc(C)cc(C)n2)cc1 (stereo not given),10.7%,–
CCOC(=O)c1ccc(NC2=CC(c3ccc(OCC)cc3)N(c3ccc(C(=O)OCC)cc3)C2=O)cc1 (stereo not given),–,28.2 µM (active)
Cc1ccc(C)c(NC(=O)CSC2=Nc3ccccc3N=C(c3ccc(F)cc3)C2)c1,4.3%,–
CC(C)(C)c1ccc(C(=O)N2CCC(c3nc(-c4ccc(S(=O)(=O)N5CCCC5)cc4)no3)CC2)cc1,-2.01%,–

Compound,"max response, negative = inhibition",Potency
Cc1ccc(C)c(Nc2nnc(-c3ccc(C)c(S(=O)(=O)N4CCCCC4)c3)c3ccccc23)c1,2.71%,–
CCCC(=O)Nc1ccc(NC(=O)c2sc3ccccc3c2Cl)cc1,1.71%,–
COc1ccc(-c2cc(C(=O)NC(C(=O)O)C(C)C)c(C)o2)cc1OC (stereo not given),-0.859%,–
Cc1ccc(-c2nc(=N)sn2Cc2ccccc2)cc1,–,17.8 µM (active)
CCOc1cccc(NC(=O)CSc2ncc(-c3ccc(Cl)cc3)[nH]2)c1,-19.8%,–
COC(=O)c1cccc(N2C(=O)C3C4C=CC(CC4)C3C2=O)c1 (stereo not given),12.5%,–
CCOC(=O)c1sc(NC(=O)/C=C/c2ccc(C(C)C)cc2)c(C(=O)OCC)c1C,-21.4%,–
COc1cc(OC)cc(C(=O)NCCc2csc3nc(-c4ccccc4F)nn23)c1,1.56%,–
COc1ccc(Cc2nc3ccc(C(=O)NCc4ccc(OC)cc4OC)cc3o2)cc1,0.0782%,–
COc1ccc(Cn2ccn(Cc3cccc(OC)c3)c(=O)c2=O)cc1,6.97%,–
COc1ccccc1NC(=O)[C@H](COCc1ccccc1)NC(=O)OC(C)(C)C,6.86%,–
CCN(CC)C(=O)CSc1nc2cc3c(cc2c(=O)n1CCCC(=O)NCc1ccc2c(c1)OCO2)OCO3,4.85%,–
CN(C)c1nc(NN)nc(Nc2ccc(F)cc2)n1,-11.3%,–
CCOc1cc(-c2nnc(SCC(=O)NC3CCCCC3)nc2-c2ccc(OC)c(OCC)c2)ccc1OC,15.8%,–
COc1cc2c(cc1OC)[C@@H](Cc1cc(OC)c(OC)c(OC)c1)[N+](C)(CCCOC(=O)CC/C=C/CCC(=O)OCCC[N+]1(C)CCc3cc(OC)c(OC)cc3[C@H]1Cc1cc(OC)c(OC)c(OC)c1)CC2 (stereo not given in full),3.39%,–
O=C(NCC1CC1)C1(C(F)(F)F)C/C(=C\CCO)CCCO1 (stereo not given),-6.83%,–
Cn1c(=O)[nH]c(=O)c2c1[nH]c(=S)n2Cc1ccccc1,–,89.1 µM (active)
COc1cc(NC(=O)CSc2nc3nc(C)c(Cc4ccc(C)cc4)c(C)n3n2)cc(OC)c1OC,12.5%,–
Cc1cccc(OCCCC(=O)Nc2sc3c(c2C(N)=O)CCC(C)C3)c1 (stereo not given),0.722%,–
CC(=O)OC1=C(C(C)=O)N(Cc2ccccc2)S(=O)(=O)c2ccccc21,8.35%,–
CC(Nc1ccc(-c2nc(-c3ccco3)no2)cc1[N+](=O)[O-])c1ccccc1 (stereo not given),0.644%,–
Cc1ccccc1CSc1nc2c([nH]c3ccccc32)c(=O)n1C,2.18%,–

Compound,"max response, negative = inhibition",Potency
COc1ccccc1CNC(=O)Cn1nc(C)c2nn(-c3ccc(Cl)cc3)c(C)c2c1=O,3.2%,–
CCOc1ccc(C(=O)CCC(=O)Nc2ccncc2)cc1,-4.74%,–
CN(C)c1nc(=Nc2cccc(Cl)c2)ss1,–,25.1 µM (active)
CCCn1c2ccccc2c2cnn(CC(=O)NCCCOC(C)C)c(=O)c21,4.17%,–
CCCCOc1ccc(Cn2c(=O)oc3ccc(C)cc32)cc1OC,-6.99%,–
CCCOC(=O)c1ccc(N2C(=O)c3ccccc3C2=O)cc1,-19.4%,–
Oc1c(C(c2ccccn2)N2CCOCC2)ccc2cccnc12 (stereo not given),–,17.8 µM (active)
NC(=O)CSc1oc(-c2cccs2)nc1S(=O)(=O)c1ccccc1,2.03%,–
O=C(Nc1ccccc1Cl)N1CCC(CN2CCCCC2)CC1,4.52%,–
CCOC(=O)c1ccc(NC(=O)c2c(NCc3cccs3)sc3c2CCCC3)cc1,-5.89%,–
O=c1n(Cc2cccc(C(F)(F)F)c2)c2ccccc2c2nc(-c3ccccc3)nn12,-21.7%,–
O=C(C1CCCN(S(=O)(=O)c2cccc3nonc23)C1)N1CCN(c2ccccc2F)CC1 (stereo not given),-15.4%,–
O=C1C(c2ccccn2)=[N+]([O-])c2ccccc21,–,12.6 µM (active)
Cc1cccc(Nc2cc(C)nc(-n3nc(C)cc3C)n2)c1,8.15%,–
Cc1ccc(Cn2c(=O)n(CCCC(=O)NCc3ccccc3Cl)c(=O)c3ccccc32)cc1,–,89.1 µM (active)
COc1ccc(CCNC(=O)CCCCn2c(=O)c3ccccc3n(Cc3ccccc3)c2=O)cc1OC,-5.56%,–
COc1cccc(C(=O)CC(=O)C(=O)Nc2ccc([N+](=O)[O-])cc2C)c1,-6.66%,–
C=C1C(=O)C23C(O)C1CCC2[C@]12COC3(O)C(O)C1C(C)(C)CC[C@H]2O (stereo not given in full),–,14.1 µM (active)
CCC(CO)Oc1cc(NC(=O)c2ccc(Cl)cc2)c2ncn(C(C)C)c2c1 (stereo not given),-27.1%,–
